# High-throughput results (PubChem)
# NS1 inh = qHTS Assay for Inhibitors of Influenza NS1 Protein Function. Potency, µM (doses to about 46.1 µM), for the others: at the highest dose activity, positive = more growth. 0.4% of 270,000 active; calls by dose curve; also: potency is read from the fitted curve at half-maximal effect; actives are rising curves; nearly all actives have a fitted effect of over 50% in size
#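 In this qHTS, NS1 from influenza A is expressed in budding yeast, where it slows growth. Cells are switched from glucose to 2% galactose medium (pH 6.0, -URA), treated with compound, and growth recovery is read at OD600.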
# Sm TGR block = qHTS Assay for the Inhibitors of Schistosoma Mansoni Peroxiredoxins; Potency, µM (doses to about 114 µM), inactives show at the top dose activity change, negative = inhibition, hits mostly inhibitors; 3% of 360,000 active; purified TGR, DTNB reduction, TNB absorbance 405 nm; Schistosoma mansoni thioredoxin glutathione reductase (TGR), Q962Y6; also: potency is read from the fitted curve at half-maximal effect; % is scaled to controls: 0 for no effect and ±100 for the full control effect; nearly all actives have a fitted effect of over 60% in size
#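 First, TGR (20 nM dispensed) and NADPH were mixed with compound. Second, a 15 min room-temperature incubation followed. Third, further NADPH and then DTNB were added to start the reaction. Finally, TNB absorbance was monitored kinetically.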
# LmPK inhibitor = qHTS Assay for Inhibitors of Leishmania Mexicana Pyruvate Kinase (LmPK) | Q27686 | purified LmPK, Kinase-Glo ATP luminescence, 1 h | 0.37% of 290,000 active | Potency, µM (series often up to 57.5 µM), for inactives: at the highest dose activity change, negative = inhibition, most hits filed as inhibitors; also: potency is read from the fitted curve at half-maximal effect; % is scaled to controls: 0 for no effect and ±100 for the full control effect
# Target sequence (Q27686 whole entry, looked up): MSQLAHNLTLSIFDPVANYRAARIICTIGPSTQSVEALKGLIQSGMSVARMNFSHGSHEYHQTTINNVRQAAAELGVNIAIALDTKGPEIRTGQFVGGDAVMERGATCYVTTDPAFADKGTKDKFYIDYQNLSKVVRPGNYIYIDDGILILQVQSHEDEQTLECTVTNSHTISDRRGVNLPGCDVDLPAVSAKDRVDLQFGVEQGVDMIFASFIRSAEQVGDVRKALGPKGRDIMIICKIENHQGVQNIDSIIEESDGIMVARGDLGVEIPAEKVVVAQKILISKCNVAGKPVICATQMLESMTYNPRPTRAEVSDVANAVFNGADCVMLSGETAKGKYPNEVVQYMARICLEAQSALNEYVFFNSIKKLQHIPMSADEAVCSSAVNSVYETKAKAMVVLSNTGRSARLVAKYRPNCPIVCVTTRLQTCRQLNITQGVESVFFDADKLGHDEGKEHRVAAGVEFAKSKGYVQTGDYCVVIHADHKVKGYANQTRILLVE
#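 Screened at intermediate enzyme activity to detect both inhibitors and activators: LmPK at 0.1 nM, with a 0.5 nM enzyme column as activation reference. PEP 0.5 mM, ADP 0.1 mM; ATP detected by luminescence after 1 h.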
# RE007 growth inh = qHTS Assay for Inhibitors of the HIV-1 protein Vpr; S. pombe RE007 Vpr strain, BacTiter-Glo ATP luminescence, 24 h; Potency, µM (highest dose often 92.2 µM), for the others: at the top dose activity change, negative = less growth, usual class: inhibitors; 0.21% of 360,000 active; AID 651644, 2012; active = well fitted falling curve with a large enough effect; inconclusive = small, poorly fitted or top-dose-only effect; inactive = no such curve, though single readings can be large or run the other way; also: potency is read from the fitted curve at half-maximal effect; % is scaled to controls: 0 for no effect and ±100 for the full control effect; nearly all actives have a fitted effect of over 50% in size
#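 Fission yeast RE007 carrying one integrated HIV-1 vpr copy, seeded at OD 0.01 in PMG+AL medium with 23 nL pinned compound. Grown 24 h at 30 degrees; viability read by BacTiter-Glo luminescence after 5 min.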
# FBPA Giardia inh = qHTS Assay for Inhibitors of Fructose-1,6-bisphosphate Aldolase from Giardia Lamblia. purified Giardia FBPA. Potency, µM (series often up to 59.6 µM), inactives show at the top dose activity, negative = inhibition, hits mostly inhibitors. 0.71% of 290,000 active. AID 2451, 2010; also: potency is read from the fitted curve at half-maximal effect; % is scaled to controls: 0 for no effect and ±100 for the full control effect; nearly all actives have a fitted effect of over 55% in size
# Target sequence (A8B2U2 whole entry, looked up): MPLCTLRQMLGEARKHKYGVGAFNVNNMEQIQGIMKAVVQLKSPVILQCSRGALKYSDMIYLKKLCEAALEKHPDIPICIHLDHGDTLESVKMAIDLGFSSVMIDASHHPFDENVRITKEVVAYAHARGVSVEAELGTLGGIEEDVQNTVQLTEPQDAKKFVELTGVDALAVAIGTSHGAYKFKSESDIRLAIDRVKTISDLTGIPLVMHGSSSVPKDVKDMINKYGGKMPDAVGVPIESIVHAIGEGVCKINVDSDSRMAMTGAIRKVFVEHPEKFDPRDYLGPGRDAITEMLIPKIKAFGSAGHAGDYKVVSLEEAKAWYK
#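 40 nM FBPA preincubated 10 min at RT with compound (up to 57.5 uM final), then substrate plus GAPDH/TPI/NAD/arsenate coupling and diaphorase/resazurin added. Fluorescence read after 20 min at RT, 525/598 nm.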
# TbPYK inhibitor = qHTS of Trypanosoma Brucei Inhibitors; pyruvate kinase (Trypanosoma brucei), Q57TT1; TbPYK enzyme, Kinase-Glo Plus ATP luminescence, 45 min; Potency, µM (series often up to 76.8 µM), for inactives: at the top dose activity, negative = inhibition, most hits filed as inhibitors; 0.12% of 410,000 active; AID 624173, 2012; also: potency is read from the fitted curve at half-maximal effect; % is scaled to controls: 0 for no effect and ±100 for the full control effect; nearly all actives have a fitted effect of over 50% in size
#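 T. brucei PYK with substrate was exposed to pin-transferred compounds across a concentration series, then started with 130 uM ADP (final). After 45 min at room temperature, Kinase-Glo Plus luminescence was read, normalized and curve-fitted.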
# Flu NS1 inh = Assay for Inhibitors of Influenza NS1 Protein Function: Hit Validation; activity change, negative = inhibition, % at 32.9 µM; AID 492980, 2010; shares compounds with NS1 inh; 1,400 tested, under 10 active; influenza NS1 function cell assay, 15-point titration; calls by dose curve; also: 0% is about no effect
# An asterisk follows results filed as active; ? = inconclusive; · = no result shown; [ ] = another dose, or the depositor's remark. Shown are actives, neighbours in structure and some others; about 3.5% of the full set was active somewhere. Unless noted, calls follow the shape of the dose curve; as a rule, active = well fitted curve in the direction sought with a large enough effect; inconclusive = small, poorly fitted or top-dose-only effect, or another doubt; inactive = no such curve, though single readings can be large; an effect the other way counts as inactive or inconclusive.
SMILES,NS1 inh,Sm TGR block,LmPK inhibitor,RE007 growth inh,FBPA Giardia inh,TbPYK inhibitor,Flu NS1 inh
Cc1cc(C)cc(NC(=O)CSc2nnc(-c3ccccc3C)o2)c1,?,-16.1%,0.5%,-2.0%,-8.2%,-3.0%,-13.6
COc1ccc(C(C)=O)cc1CSc1nnc(-c2ccc(Cl)cc2)n1-c1ccccc1,1µM*,-20.0%,-2.2%,13.0%,1.9%,-4.1%,?
COc1ccc(Cn2c(CNS(=O)(=O)c3ccc(Cl)s3)nc3cccnc32)cc1,·,8.3%,·,·,·,7.4%,·
Cc1ccc(NC(=O)c2cc(S(=O)(=O)N3CCCCCC3)ccc2F)cc1F,·,17.6%,·,·,·,-3.1%,·
CCOc1ccc(/C=N/NC(=O)c2cc(-c3ccco3)nc3ccccc23)cc1,25.8%,2.2%,3.3%,7.7%,1.8%,-2.8%,·
COc1ccc(N2CCN(C(=O)c3ccc(NS(=O)(=O)c4ccccc4)cc3)CC2)cc1,12.6µM*,-9.2%,-0.4%,2.9%,-22.3%,0.5%,-17.8
COc1ccc(Br)c(C(=O)Nc2cc3c(cc2N2CCOCC2)n(C)c(=O)n3C)c1,·,1.7%,·,·,·,-8.8%,·
COc1ccc(NS(=O)(=O)c2ccc(OCC(=O)N3CCCC3)cc2)cc1,?,0.4%,-0.4%,3.6%,6.9%,-6.0%,3.6
Cc1ccc(S(=O)(=O)N(C)C)cc1-n1c(SCC(=O)Nc2ccc(F)cc2)nc2ccccc2c1=O,12.6µM*,?,9.3%,1.0%,0.8%,6.1%,16.9
COc1ccc(CNC(=O)Cn2ccc3cc(S(=O)(=O)N4CCCCC4)ccc32)c(OC)c1,·,-5.4%,·,·,·,-4.1%,·
Nc1ccccc1OCCOCCOc1ccccc1N,5.01µM*,1.3%,1.0%,2.2%,-1.7%,-1.1%,-1.2
COC(=O)C1=C(C)N(C)C(=O)/C1=C\c1ccco1,-3.7%,-47.3%,-1.9%,-9.7%,-0.5%,1.6%,·
COCCNC(=O)Cn1c(=O)n(Cc2ccc(C(=O)NCc3ccco3)cc2)c(=O)c2ccccc21,?,8.4%,12.1%,7.9%,-0.5%,-6.5%,2.0
Cc1ccc(-n2c(O)c(/C=N/Nc3ccc(S(=O)(=O)N4CCOCC4)cc3[N+](=O)[O-])c3ccccc3c2=O)c(C)c1,2.51µM*,-4.0%,-29.4%,-17.6%,-10.4%,-20.5%,34.3
COc1ccc(S(=O)(=O)c2cn(C)c3cc(N4CCCC4)c(F)cc3c2=O)cc1,·,4.5%,·,·,·,3.7%,·
COc1cc2c(cc1OC)C(COc1ccc3c(C)cc(=O)oc3c1)N(C(=O)c1ccccc1F)CC2 (stereo not drawn),·,1.1%,·,·,·,0.0%,·
Fc1ccccc1N1CCN(C2CCN(Cc3c[nH]c4ccccc34)CC2)CC1,25.1µM*,14.4%[11.4 µM],6.2%,1.1%,0.1%,2.7%,-16.5
C=CCNC(=O)/C(=C\C=C\c1ccccc1)NC(=O)c1ccc(OCCCC)cc1,11.2µM*,-12.9%,1.1%,2.1%,·,-4.1%,?
COC(=O)c1ccccc1NC(=S)N(Cc1ccc2c(c1)OCO2)Cc1cc2cc(C)ccc2[nH]c1=O,11.2µM*,-0.3%,2.5%,6.7%,-1.3%,-5.3%,?
Nc1cc(=O)[nH]n1C1CCN(c2ccccc2)CC1,14.1µM*,?,5.0%,21.2%,12.8%,-7.6%,26.8
c1cc(N2CCCC2)ccc1C(c1nnnn1C1CCCCC1)N1CCOCC1 (stereo not drawn),11.2µM*,?,-0.2%,13.6%,-7.3%,-5.5%,5.0
Cc1ccc(-c2csc(N)n2)s1,?,-3.6%,-0.3%,-21.1%,-28.8%,-5.9%,-32.5
O=C(C1=C(O)C(=O)N(CCN2CCOCC2)C1c1cccc(O)c1)c1cc2ccccc2o1 (stereo not drawn),-0.1%,?,2.6%,-12.9%,13.7%,-1.9%,·
O=C(Nc1ccc(O)cc1)C1CC=CCC1 (stereo not drawn),12.6µM*,-2.6%,-4.9%,-14.3%,?,-2.2%,8.7
O=C(O)c1cc(NC(=O)c2ccc([N+](=O)[O-])cc2)cc(NC(=O)c2ccc([N+](=O)[O-])cc2)c1,7.6%,-7.1%,4.6%,1.5%,0.2%,5.7%,·
SMILES,NS1 inh,Sm TGR block,LmPK inhibitor,RE007 growth inh,FBPA Giardia inh,TbPYK inhibitor,Flu NS1 inh
CCCCC/C=C\C/C=C\C/C=C\C/C=C\CCCC(=O)NCC(=O)O,17.8µM*,·,·,·,3.7%,-5.2%[7.03 µM],11.6
O=C(Nc1cccc(F)c1)c1ccc2oc(=O)n(Cc3ccccc3)c2c1,·,-2.2%,·,·,·,-4.5%,·
O=C(c1cc2ccccc2o1)N1CCN(S(=O)(=O)c2cccs2)CC1,10µM*,-21.0%,-0.6%,9.6%,1.2%,-9.6%,14.2
CCC(CC)NCc1ccc(OC)cc1OC,?,-3.9%,-0.3%,-18.3%,0.4%,-19.3%,-12.7
O=S(=O)(Nc1ccc(O)c(Sc2nc3ccccc3s2)c1)c1cccc2ccccc12,20µM*,3.6%,8.9%,5.7%,-9.0%,1.4%,-9.5
CCOc1ccc(OCC)c(NS(=O)(=O)c2cccc3nsnc23)c1,?,-3.5%,-12.9%,-8.6%,-20.0%,3.8%,2.5
Cc1ccc(C)c(N2CCN(C(=O)CCS(=O)(=O)c3cc(Br)cc4c3N(C(=O)C3CC3)CC4)CC2)c1,·,0.4%,·,·,·,-5.2%,·
CCCn1c(C)nc2c(c1=O)c1nc3ccccc3nc1n2CCc1ccccc1,20.4%,·,·,·,·,·,·
COc1ccc(N(Cc2cccs2)C(=O)COc2cc(C)c(Cl)c(C)c2)cc1,·,-1.5%,·,·,·,2.4%,·
CC(C)c1nc2n[nH]c(N)c2c2c1CSC(C)(C)C2,5.62µM*,7.7%,6.5%,-7.2%,5.8%,-0.7%,36.0
CCOC(=O)c1ccc(OCCN2C[C@H](O)[C@@H](O)[C@H](O)[C@H]2CO)cc1,·,·,·,·,·,3.9%,·
Cc1nc2nc(CSc3nnc(C)s3)cc(=O)n2[nH]1,7.94µM*,-1.9%,1.8%,-9.4%,-7.8%,-2.4%,3.4
